SMILES strings stand for the structures. Records with an inconclusive call do not appear. Where a call stands in place of a potency, no number is given. Values without a mark were called inactive. Activity calls are given as the source filed them. Calls follow the shape of the dose curve; as a rule, active = well fitted cell-killing curve with a large enough effect in the repeat runs; inconclusive = weak or mixed curves, or effect the other way; inactive = flat fitted curve, though single readings scatter.
Potency is read from the fitted curve at half-maximal effect.

This assay can be described thus: qHTS assay to identify small molecule antagonists of the constitutive androstane receptor (CAR) signaling pathway - cell viability counter screen (AID 1224837). Also: nearly all actives have a fitted effect of over 45% in size. To be noted: HepG2-CYP2B6-hCAR viability, CellTiter-Fluor, 23 h, co-treated with 50 nM CITCO; series mostly up to 92.4 µM. From the text:
National Center for Advancing Translational Sciences [NCATS]
NIH Chemical Genomics Center [NCGC]
U.S. Environmental Protection Agency [EPA]
National Institutes of Environmental Health Sciences [NIEHS]
National Toxicology Program [NTP]
U.S. Food and Drug Administration [FDA]
The constitutive androstane receptor (CAR) is a nuclear receptor which regulates multiple drug metabolizing enzymes (DMEs) and transporters. Activating CAR will generally increase the transcription and subsequent translation of CYP2B6 and CYP3A4. These two DMEs represent about 50% of the drug metabolizing potential in the body. When CAR is deactivated, the metabolizing potential in the body will decrease, subsequently increasing the toxicity in the body or lowering the therapeutic potential of a pro-drug. Recently, there have also been studies performed indicating CARs role in energy metabolism and cancer therapy. Therefore, inhibiting CARs activity could have a potential effect on diabetes and cancer. Identifying environmental toxins and compounds which modulate CAR, through the use of the Tox21 10K compound collection, will be an important step in determining the toxicity and potential therapeutic effects these factors will have on the human body. To differentiate true CAR antagonists from cytotoxic substances, the assay is multiplexed with a cell viability assay.
Tox21 Assay Protocol Summary:
A double-stable (hCAR and CYP2B6-2.2kb) transfected cell line, derived from human hepatoma (HepG2) cells, was utilized for the duration of the quantitative high-throughput screens. The HepG2-CYP2B6-hCAR cells were dispensed at 2500 cells/4 uL/well in 1536-well white solid bottom plates using a Multidrop Combi. After the assay plates were incubated at 37 C/5% CO2 for 4 hrs, 23 nL of compounds at 15 concentrations (from 5-48 columns) or positive control (from 1 to 4 columns) were transferred to the assay plates using a Pintool station. One uL of CITCO (final concentration = 50 nM) was added, using a Flying Reagent Dispenser, inside each well. After a 23 hr incubation period at 37 C/5% CO2, 1 uL of CellTiter-Fluor reagent was added into each well of the assay plates using a Flying Reagent Dispenser. The fluorescence intensity in the plates was then measured using a ViewLux plate reader.
Background: In qHTS, concentration-response curves come from the screen itself.
Turning to `CCCC(=O)Cl`, the Potency entry was “inactive”.
The same measure, in the same setting: then `ClC=C(Cl)Cl`, with “inactive”; and `N#CCc1ccccc1`, with “inactive”; and `COc1cc(CC(C)N)cc2c1OCO2` (stereo not given), with “inactive”.
In the case of `NCC(CC(=O)O)c1ccc(Cl)cc1` (stereo not given), the activity change, negative = cytotoxicity is 8.53% [at 0.349 µM].
`CCOP(=O)(OCC)SCCSCC`: the Potency result was “inactive”.
On to `Cc1c(F)c(F)c(COC(=O)C2C(/C=C(\Cl)C(F)(F)F)C2(C)C)c(F)c1F` (stereo not given), for which the Potency result is “inactive”.
For `CCC(COC(=O)c1cc(OC)c(OC)c(OC)c1)(c1ccccc1)N(C)C` (stereo not given), the Potency entry was “inactive”.
As to `Cc1cc(=O)[nH]o1`, the Potency entry was “inactive”.
Same read-out and setting: then `O=C1C(=O)c2cccc3cccc1c23`, with “inactive”; and `Cc1ccc2ccccc2c1`, with “inactive”; and `NNC(=O)c1cccnc1`, with “inactive”.
On the same count and under the same terms, then `CN1C(=O)C(O)N=C(c2ccccc2)c2cc(Cl)ccc21` (stereo not given), with “inactive”; and `CC(=O)[C@H]1CC[C@H]2[C@@H]3CC[C@H]4C[C@](C)(O)CC[C@]4(C)[C@H]3CC[C@]12C`, with “inactive”; and `NCCCNCCCN`, with “inactive”.
`CCOP(=S)(OCC)Oc1cc(Cl)c(Br)cc1Cl`: the Potency result is “inactive”.
Same read-out and setting: then `Cl/C=C\C[N+]12CN3CN(CN(C3)C1)C2`, with “inactive”.
Still for that read-out and setting: then `N#Cc1ccc(Cl)cc1`, with “inactive”; and `O=C1CN=C(c2ccccc2)c2cc(Cl)ccc2N1CC1CC1`, with “inactive”; and `CCCCC(CC)COP(=O)(Oc1ccccc1)Oc1ccccc1` (stereo not given), with “inactive”.
As to `CCOc1ccc(C(C)(C)COCc2cccc(Oc3ccccc3)c2)cc1`, the Potency entry was “inactive”.
Still for that read-out and setting: then `ClP(Cl)(Cl)(Cl)Cl`, with “inactive”.
Same read-out and setting: then `C=CC(=O)OC(C)(C)C`, with “inactive”.
Same read-out and setting: then `CNC(C)Cc1ccccc1OC` (stereo not given), with “inactive”; and `NC(=O)CI`, with “inactive”; and `COc1nn(C(=O)NS(=O)(=O)c2ccccc2OC(F)(F)F)c(=O)n1C`, with “inactive”.
Turning to `CCOc1nc(F)cc2nc(S(=O)(=O)Nc3c(Cl)cccc3Cl)nn12`, the Potency result is “inactive”.
As for `CC(C)(OO)c1ccccc1`, the Potency entry is “inactive”.
Still for that read-out and setting: then `Sc1ccccc1Cl`, with “inactive”; and `O=C(O)c1ccccc1C(=O)Nc1cccc2ccccc12`, with “inactive”.
Same read-out and setting: then `CN1C[C@H](CNC(=O)OCc2ccccc2)C[C@@H]2c3cccc4c3c(cn4C)C[C@H]21`, with “inactive”; and `CC(C)N(CCC(C(N)=O)(c1ccccc1)c1ccccn1)C(C)C` (stereo not given), with “inactive”; and `O=C(NCc1cccnc1)Nc1ccc([N+](=O)[O-])cc1`, with “inactive”.
For `CNP(=O)(OC)Oc1ccc(C(C)(C)C)cc1Cl` (stereo not given), the Potency result was “inactive”.
Still for that read-out and setting: then `CC(C)(C)C(O)C(Oc1ccc(Cl)cc1)n1cncn1` (stereo not given), with “inactive”; and `O=C=Nc1ccc(Cl)cc1`, with “inactive”; and `COP(=S)(OC)Oc1cc(Cl)c(I)cc1Cl`, with “inactive”.
The same measure, in the same setting: then `CC(=O)CCC(C)=O`, with “inactive”; and `O=C1NCN(c2ccccc2)C12CCN(CCCOc1ccc(F)cc1)CC2`, with 3.35 µM (active).
Same read-out and setting: then `COc1ccc(-c2ccccc2)cc1NNC(=O)OC(C)C`, with “inactive”.

(Values after PubChem BioAssay (Tox21).)
